Source: PubChem BioAssay (National Center for Advancing Translational Sciences (NCATS))
Shown are actives, neighbours in structure and some others; about 2.4% of the full set was active somewhere.
D2 antag – D2 dopamine receptor (human) antagonism; inhibition, % at 10 µM; 340,000 compounds, 2% hits; AID 485344; HEK293 TREx D2 cells, calcium flux, dopamine EC80; P14416; in the data active = inhibition above about 30%; inactive = below that, where a call was filed; also: 0% is about no effect
Target sequence (P14416 whole entry, looked up): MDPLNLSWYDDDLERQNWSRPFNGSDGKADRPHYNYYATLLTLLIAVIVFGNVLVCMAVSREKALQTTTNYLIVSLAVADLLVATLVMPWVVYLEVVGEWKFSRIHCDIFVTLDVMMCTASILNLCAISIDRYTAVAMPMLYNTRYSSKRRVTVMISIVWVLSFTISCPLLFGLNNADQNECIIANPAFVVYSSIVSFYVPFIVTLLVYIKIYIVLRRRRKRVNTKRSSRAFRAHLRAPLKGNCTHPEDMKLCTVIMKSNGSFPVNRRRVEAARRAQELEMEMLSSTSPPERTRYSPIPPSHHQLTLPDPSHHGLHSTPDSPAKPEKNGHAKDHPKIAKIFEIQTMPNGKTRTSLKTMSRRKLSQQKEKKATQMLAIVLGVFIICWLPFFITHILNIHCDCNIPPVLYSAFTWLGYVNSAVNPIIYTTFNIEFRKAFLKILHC
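Tetracycline-induced HEK293 T-REx cells expressing D2 force-coupled to calcium signalling were dye-loaded, exposed to compound for 180 s, then challenged with an EC80 of dopamine; calcium flux was followed kinetically for a further 180 s.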
D2 PAM-1 – positively modulates the human D2 dopamine receptor allosterically | P14416 | HEK293 T-REx D2, calcium flux, EC20 dopamine potentiation | potentiation, % at 10 µM | 340,000 compounds, 0.34% hits | AID 485347;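 active = potentiation over 3 SD above the plate norm, cut at about 30% in these data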; also: 0% is about no effect
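Tetracycline-induced HEK293 T-REx cells force-coupled to calcium signalling expressed D2; compounds were pin-added after a 10 s baseline, read kinetically 180 s, then an EC20 dopamine challenge followed with a further 180 s calcium read.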
D2 ag-1 – activates the human D2 dopamine receptor. HEK293 T-REx D2 cells, calcium flux agonist mode. 340,000 compounds, 0.53% hits. P14416. activation, % at 2 µM;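 active = activation over 3 SD above normal in the single-dose calcium agonist read, cut at about 30% in these data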; also: 0% is about no effect
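HEK293 Trex D2 cells, tetracycline-induced, o/n 30 C 5% CO2; no-wash Ca dye, RT 30–90 min; 10-cycle baseline, 23 nl cpd added, kinetic Ca read 180 s; agonist hits = positive Ca response.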
D2 ag-2 – human D2 receptor agonism in beta-arrestin assay | P14416 | DiscoveRx PathHunter D2 beta-arrestin, luminescence, 90 min; 100% = 57 uM dopamine signal | activation, % (no concentration beside the values) | 360,000 compounds, 0.084% hits; in the data active = activation above about 40%; inconclusive = between about 15% and that limit
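Agonist mode: compounds alone added to overnight-plated D2 PathHunter cells for 90 min at 37 C, with 57 uM final dopamine (EC100) defining full response. Beta-arrestin recruitment detected by chemiluminescent reagent, read after 1 h at ambient temperature.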
D2 PAM-2 – human D2 receptor positive allosteric modulation; P14416; DiscoveRx D2 beta-arrestin cells, luminescence, 90 min; 100% = 57 uM dopamine signal; potentiation, % (no concentration beside the values); 360,000 compounds, 0.23% hits; AID 624464; in the data active = potentiation above about 50%; inconclusive = mostly about 30% to 49%
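PathHunter D2 cells, attached overnight at 37 deg C, received compound in DMSO plus dopamine at EC20 (50 nM final) for 90 min at 37 deg C. Beta-arrestin recruitment was read as luminescence after 1 h with detection reagent at ambient temperature.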
Numbers without * were called inactive; ? = inconclusive; · = no result shown; ! = not confirmed by another sample.

SMILES	D2 antag	D2 PAM-1	D2 ag-1	D2 ag-2	D2 PAM-2
CCC(=O)Nc1cc(C(=O)NCC2CCCN2CC)c(OC)cc1N(C)C (configuration not stated)	73*	-21	1	0	-21
FC(F)(F)c1cccc(CN2CCN(c3ncccn3)CC2)c1	·	·	·	48*	?
COc1cc(Cl)c(C)cc1NC(=O)c1ccccc1NC(=O)CN1CCN(c2ccccn2)CC1	·	·	·	0	7
CC(C)c1ccc(NC(=S)N2CCN(Cc3ccccc3)CC2)cc1	-15	3	0	-3	-4
COc1ccc(COc2ccccc2C(=O)NCc2ccccc2)cc1F	41*	2	-1	5	-9
COC(=O)c1ccc(NC(=S)N(Cc2cccnc2)Cc2ccco2)cc1	-5	12	0	7	6
CC(C)C(NC(=O)c1ccccc1)C(=O)NCc1ccccn1 (configuration not stated)	61*	-10	1	0	2
COc1cc(NC(=O)c2ccccc2-n2cnnn2)cc(OC)c1	-7	-7	0	-2	-2
COCCN1C(=O)c2ccc(C(=O)O)cc2C1=O	-4	39*	0	-2	-5
COc1cc(/C=N/NC(=O)c2cccc3ccccc23)cc(OC)c1O	3	3	0	7	7
Cc1cc(C)cc(N2CCn3c2nc2c3c(=O)n(CCc3ccccc3)c(=O)n2C)c1	·	7	1	·	·
CCC(=O)N1CCc2cc(Br)cc(S(=O)(=O)N3CCCC(C(=O)NCc4ccccc4)C3)c21 (configuration not stated)	·	-3	0	·	·
CC(NC(=O)c1ccccc1Cl)C(=O)Nc1ccc2c(c1)OCO2 (configuration not stated)	73*	-10	0	-8	-6
COc1ccc([N+](=O)[O-])cc1NC(=O)C(C)c1ccccc1 (configuration not stated)	32*	-3	0	0	5
COc1ccc(-c2nnc(NC(=O)C(C)C)s2)c(OC)c1	10	36*	1	-1	-5
N#CCC(=O)Nc1ccc(C(=O)OCC(=O)NCc2ccc3c(c2)OCO3)cc1	44*	-6	0	0	9
Cc1ccc(N=c2c([N+](=O)[O-])nn(-c3ccccc3)n2O)c(C)c1	7	10	1	10	55*
CCCc1cc(=O)oc2c3c(cc(OCC(=O)N[C@@H](C)C(=O)O)c12)OC(C)(C)CC3	33*	14	1	-5	-8
COc1ccc(N2CC(NC(=O)c3cc4ccccc4o3)CC2=O)cc1OC (configuration not stated)	·	13	0	·	·
Cn1c(=O)c2sccc2n2c(CCCC(=O)NCc3ccc4c(c3)OCO4)nnc12	-16	35*	0	-2	-9
c1ccc2c(c1)OCC(CNCC1COc3ccccc3O1)O2 (configuration not stated)	64*	-28	37*	1	-10
CCCCn1c(N)c(N(CCC(C)C)C(=O)c2cccc(N3C(=O)c4ccccc4C3=O)c2)c(=O)[nH]c1=O	·	·	·	-1	-11
CCN(CC)c1ccc2cc(C=O)c(=O)oc2c1	-46	-6	65*	-2	-13
O=C(O)CC(c1ccc(Br)cc1)N1Cc2ccccc2C1=O (configuration not stated)	42*	1	0	-2	1
COC(=O)c1cc(Cl)c(NC(=O)c2cc3ccccc3o2)cc1OC	32*	-5	1	-1	-11
SMILES	D2 antag	D2 PAM-1	D2 ag-1	D2 ag-2	D2 PAM-2
O=C(NCCC1=CCCCC1)C1CCN(c2nnc(-n3cccc3)s2)CC1	48*	-8	0	-4	-1
COc1ccc(-c2noc(CN(C)S(=O)(=O)c3ccc(Cl)cc3)n2)cc1OC	0	45*	1	2	10
CCOc1ccc(OCC)c(NC(=O)c2nnn(CC(=O)Nc3ccc(C)cc3C)c2N)c1	·	-6	0	·	·
CCCOc1ccccc1N/C(N)=N/c1nc(C)cc(C)n1	31*	-8	1	0	-10
O=C(CCCN1CC=C(n2c(=O)[nH]c3ccccc32)CC1)c1ccc(F)cc1	81*	-23	1	-3	-33
CC(=O)Nc1ccc(N2Cc3ccccc3C2)cc1	-2	1	1	7	52*
CN1\C(=C/C=C/C=C/C=[N+](C)C)C(C)(C)c2ccccc21	63*	-4	47*	8	-19
O=C(Nc1cccc([N+](=O)[O-])c1)Nc1cnccn1	-1	-2	38*	1	-3
COc1ccc(NC(=O)CCN2C(=O)c3ccc([N+](=O)[O-])cc3C2=O)c(OC)c1	1	-2	-1	?	56*
Cc1ccc(NC(=O)CCC(=O)c2ccccc2)cc1	·	·	·	0	-7
Cc1onc(-c2ccccc2Cl)c1C(=O)Nc1nnc(-c2cccc([N+](=O)[O-])c2)s1	·	·	·	1	-1
COc1ccc(NCc2nnc(SCC(=O)NCc3ccco3)n2-c2ccccc2OC)cc1	11	6	-1	-5	-18
O=C(Nc1cccs1)Nc1cccnc1Cl	37*	-5	-2	-3	0
O=C(O)c1ccc(Cl)c(NC(=S)NC(=O)c2cccc(COc3ccccc3)c2)c1	36*	12	-1	2	-4
c1ccc(Cn2nnc3c(N4CCc5ccccc54)ncnc32)cc1	-18	36*	1	-1	-20
Cc1ccccc1OCC(O)CN1CCN(C)CC1 (configuration not stated)	-16	9	-1	-6	-7
Cc1c(Br)c([N+](=O)[O-])nn1CC(=O)Nc1nccs1	-2	52*	0	-2	-3
CN1CCN(C(c2cccc(Cl)c2)c2ccccc2Cl)CC1 (configuration not stated)	83*	-28	0	-6	-34
CCOC(=O)/C=C/C(=O)OCc1csc(CC(=O)Nc2ccccc2C)n1	-2	-2	1	-7	8
CCOC(=O)C1CCN(Cc2ccc(C(=O)OC)cc2)CC1	-9	-24	0	2	-18
Nc1cc2c(cc1[N+](=O)[O-])OCCO2	47*	-8	0	-3	-26
Cc1ccc(-c2cn3c(n2)sc2cc(C(=O)NCCC4=CCCCC4)ccc23)c(C)c1	·	6	1	·	·
Oc1ccc(-c2nccc(-c3ccc(Cl)cc3)n2)cc1	2	-1	-1	3	-5
Cc1cc(C)cc(NS(=O)(=O)c2ccc(-c3cc(C)no3)cc2)c1	·	·	0	·	·
